Each structure is given as a SMILES string. Inconclusive results are not listed. Entries that show only a call come without a potency. Activity calls are given as the source filed them. The call rests on the fitted dose curve; in most records, active means well fitted activation curve with a large enough effect; inconclusive means small, poorly fitted or top-dose-only effect; inactive means flat fitted curve, though single readings scatter.
Potency means the concentration at half of the fitted maximal effect.

The target in this assay is Relaxin receptor 2 (Homo sapiens) (UniProt Q8WXD0). In words: qHTS Assay for Agonists of the Relaxin Receptor RXFP1: RXFP2 Hit Validation. Further: nearly all actives have a fitted effect of over 65% in size. To be noted: HEK293 RXFP2 cAMP TR-FRET, 30 min; series mostly up to 115 µM. The source says: NIH Chemical Genomics Center [NCGC] NIH Molecular Libraries Probe Production Centers Network [MLPCN] MLPCN Grant: R03 MH085705-01A1 Assay Submitter (PI): Alexander Agoulnik NCGC Assay Overview: The relaxin hormone is involved in the variety of biological functions in normal tissues and diseases. The role of relaxin is well-established in female reproduction and parturition, mammary gland and endometrial development, maintenance of myometrial quiescence during pregnancy. Relaxin signaling through its G protein-coupled receptor (GPCR) RXFP1 results in ECM remodeling through regulation of collagen deposition, cell invasiveness, proliferation and overall tissue homeostasis. […] Recombinant human relaxin (rhRlx) is currently being tested in clinical trials as a protective agent in congestive heart failure, in treating severe preeclampsia, and as an anti-fibrotic agent in systemic sclerosis. Upon relaxin binding RXFP1 activation leads to the activation of adenylate cyclase (AC) via Gs. cAMP will activate PKA, which phosphorylates many signaling proteins. Thus, detection of cAMP increase is an easy and reliable indication of relaxin receptor activation. To screen for agonists of the relaxin receptor, a HEK293T cell line stably transfected with RXFP1 was used. RXFP1 activation was assayed by changes in cAMP levels as detected with a time-resolved fluorescence energy transfer (TR-FRET) cAMP detection kit. This assay measures activation of a cell expressing RXFP2, another GPCR targeted by relaxin, to determine the selectivity of compounds for RXFP1.
Relaxin receptor 2 (Homo sapiens), sequence (Q8WXD0 whole entry, looked up): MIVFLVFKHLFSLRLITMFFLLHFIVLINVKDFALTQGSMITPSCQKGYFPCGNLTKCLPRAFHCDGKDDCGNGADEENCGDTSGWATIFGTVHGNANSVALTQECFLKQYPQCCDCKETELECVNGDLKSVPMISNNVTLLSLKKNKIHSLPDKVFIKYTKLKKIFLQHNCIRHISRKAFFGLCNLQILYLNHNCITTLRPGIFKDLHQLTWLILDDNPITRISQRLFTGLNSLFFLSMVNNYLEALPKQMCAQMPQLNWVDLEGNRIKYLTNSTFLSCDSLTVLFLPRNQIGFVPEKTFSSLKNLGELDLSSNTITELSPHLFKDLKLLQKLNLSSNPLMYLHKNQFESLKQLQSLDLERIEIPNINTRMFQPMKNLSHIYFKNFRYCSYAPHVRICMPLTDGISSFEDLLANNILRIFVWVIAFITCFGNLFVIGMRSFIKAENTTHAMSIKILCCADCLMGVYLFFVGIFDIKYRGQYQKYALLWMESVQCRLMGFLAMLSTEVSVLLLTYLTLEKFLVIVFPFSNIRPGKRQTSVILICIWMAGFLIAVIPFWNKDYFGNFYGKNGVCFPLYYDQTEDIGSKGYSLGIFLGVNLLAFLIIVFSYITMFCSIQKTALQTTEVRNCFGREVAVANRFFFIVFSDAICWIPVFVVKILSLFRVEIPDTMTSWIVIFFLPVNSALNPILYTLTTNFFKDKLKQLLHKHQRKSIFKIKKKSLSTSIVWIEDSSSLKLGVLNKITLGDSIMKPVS
NCGC Assay Protocol Summary: This is a cell-based assay for cAMP second messenger response to screen for agonists of the RXFP2 receptor. The assay was conducted in the presence of a PDE4 inhibitor (Ro 20174). The cells were lysed and the cAMP levels were measured with a TR-FRET cAMP kit. Presence of cAMP in the cell lysate disrupts binding between the cryptate-labeled anti-cAMP and d2-labeled cAMP pair, leading to a decrease in the TR-FRET signal. Data were normalized to the controls for basal activity (buffer only) and 100% activity (29 nM porcine relaxin). The EC50 values were determined from concentration-response data modeled with the standard Hill equation 1536-well assay protocol for the HEK293 RXFP2 cAMP assay: (1) Add 3 ul HEK293 RXFP2 cell culture. 2000 cells/well in DMEM/F12, 10% FBS, 1x Pen/Strep (dispensed offline with MultiDrop Combi). (2) Incubate 16-24 hr at 37C, 5% CO2. (3) Add 1 ul 400uM Ro20174 in DPBS, 0.05% BSA, 0.005% Tween 20. (3) Add 23 nl compounds in DMSO solution. Final concentration was 0.5 - 58 uM. (4) Incubate 30 min at 37C, 5% CO2. (5) Add 1 ul cAMP-d2 in lysis buffer (HTRF cAMP HiRange kit, CisBio). (6) Add 1 ul anti-cAMP antibody-cryptate in lysis buffer (HTRF cAMP HiRange kit, CisBio). (7) Incubate 30 min at room temperature. […] Keywords: relaxin, RXFP1, RXFP2, G-protein coupled receptor, cAMP, agonist, high throughput screening, MLSMR, MLSCN, NIH Roadmap, qHTS and NCGC
On the technique in general: qHTS replaces the single test concentration by a dilution series.
Turning to `Cc1cccc(-c2nnc(SCC(=O)NC3CC3)n2C)c1`, the Potency entry was “inactive”.
Turning to `Cc1cccc(C(=O)Nc2ccccc2C(=O)NCc2ccco2)c1`, the Potency result was “inactive”.
Next, `Cn1c(=O)c2sccc2n2c(CCCC(=O)NCCc3ccc(S(N)(=O)=O)cc3)nnc12`: 43.6 µM (active); `CN(C)c1ccc(NC(=O)C2C3C=CC(C3)C2C(=O)O)cc1` (stereo not given): “inactive”; `O=C(Nc1ccc(Cl)cc1)Nc1ccccc1Sc1ncc([N+](=O)[O-])s1`: “inactive”.
With `COc1ccc(S(=O)(=O)Nc2ccccn2)c(C)c1C`, the Potency result is “inactive”.
For `CCN(c1ccccc1)S(=O)(=O)c1ccc(OC)c(NC(=O)C2CC(=O)N(Cc3ccccc3)C2)c1` (stereo not given) the value was “inactive”; for `Cc1cc(C)nc(NS(=O)(=O)c2ccc(N3C(=O)c4ccccc4C3=O)cc2)n1`, 29.8 µM (active).
For the molecule `N#C/C(=C/c1ccc(OCc2ccccc2)cc1)C(=O)NC1CCCCC1`, the Potency result was “inactive”.
For `Cc1cc(NC(=O)c2ccccc2F)nc2c1c(=O)oc1ccccc12` the value was 15.4 µM (active); for `CC1(C)Cc2c(sc3c2c2ncnn2c2nnc(SCC(=O)NCc4ccco4)n32)CO1`, 7.76 µM (active); for `CCOc1ccc2cc(C#N)c(SCC(=O)NC(C)CC)nc2c1` (stereo not given), 6.15 µM (active).
Next, `Cc1cc(C)n2nc(C(=O)Nc3ccc4c(c3)OCCO4)nc2n1`: 6.9 µM (active); `CCCC(=O)Nc1ncnc2c1ncn2[C@@H]1O[C@@H]2OP(=O)(O)OC[C@H]2[C@H]1OC(=O)CCC`: 0.868 µM (active).
On to `C=CCNC(=O)NC(=O)COC(=O)c1nc2nccc(C)n2n1`, for which the Potency is 34.6 µM (active).
For `CCCn1c(SCC(=O)Nc2ccc(NC(C)=O)cc2)nc2c1c(=O)n(C)c(=O)n2C` the value was 34.6 µM (active); for `Cn1c2ccccc2c2nnc(SCC(=O)Nc3cccc(C(=O)O)c3)nc21`, 30.9 µM (active).
Next, `Cc1nnc(Nc2ccc(S(N)(=O)=O)cc2)c2ccccc12`: 34.6 µM (active); `CCCCn1c(SCC(=O)N2CCOCC2)nc2c1c(=O)n(C)c(=O)n2C`: 38.9 µM (active).
For `O=C(Nc1ccccc1C(=O)NCCc1ccccc1)c1ccco1` the value was “inactive”; for `O=C(Nc1cccc(C(F)(F)F)c1)c1ccccc1NC(=O)C1CCCCC1`, “inactive”.
As for `Cc1ccc(-n2nnc3c(=O)n(CC(=O)NCC4CCCO4)cnc32)cc1` (stereo not given), the Potency is 30.9 µM (active).
Next, `COc1ccc(CN2C(=O)c3cccnc3C2=O)cc1S(=O)(=O)NC1CCCCC1`: 34.6 µM (active).
Next, `O=C(Nc1ccccc1C(=O)NCCc1ccc(O)cc1)c1ccco1`: “inactive”; `CCC(=O)Nc1ccc(-n2nnnc2SCC(=O)NNC(=O)c2ccco2)cc1`: “inactive”; `Cc1cccc(NC(=O)c2ccccc2NC(=O)c2ccco2)c1`: “inactive”.
For `O=C(Nc1ccccc1C(=O)NCc1ccco1)c1ccco1` the value was “inactive”; for `O=C(CN1C(=O)c2cccc3cccc(c23)C1=O)NCCN1CCOCC1`, “inactive”.
Consider `COc1ccc(CNC(=O)CN2C(=O)NC(C)(c3cccc(Br)c3)C2=O)cc1` (stereo not given), for which the Potency entry is “inactive”.
Next, `CC(=O)Nc1c2c3c(cccc3n(C)c1=O)C(=O)c1ccccc1-2`: “inactive”; `N#CCCSc1ncnc2c1oc1ccccc12`: 19.4 µM (active).
For `CCc1cc2c(=O)nc3n(c2s1)Cc1ccccc1/C3=C(/O)c1cccc([N+](=O)[O-])c1` the value was 6.16 µM (active).
Next, `Cn1c(=O)c2sccc2n2c(CCCC(=O)NCc3ccco3)nnc12`: 34.6 µM (active); `COc1ccc(CCn2c(=N)c(C(=O)NCC3CCCO3)cc3c(=O)n4cccc(C)c4nc32)cc1` (stereo not given): “inactive”.
As to `Cc1c(CCOC(=O)c2cc([N+](=O)[O-])ccc2Cl)sc[n+]1CCCCS(=O)(=O)[O-]`, the Potency entry is “inactive”.
Next, `COc1cccc(CNC(=O)c2ccc(CS(=O)Cc3ccc(C)cc3)o2)c1` (stereo not given): “inactive”.
With `COC(=O)Cn1cnc2c(C#N)c3n(c2c1=O)CCCC3`, the Potency was 30.9 µM (active).
In the case of `CCN(CC)CCCCCC(=O)Nc1ccccc1C(=O)Nc1ccccc1`, the Potency result is “inactive”.
For `COC(=O)c1nc2ccc(N3CCOCC3)cc2c(C)c1C(=O)OC` the value was 38.9 µM (active).
For `CN(C)c1ccc2nc3c(=O)[nH]c(=O)nc-3n(CC(O)C(O)C(O)CO)c2c1` (stereo not given) the value was “inactive”.

The values are drawn from PubChem BioAssay AID489043 (National Center for Advancing Translational Sciences (NCATS), 2010).
